Compounds without any hit were thinned out: in the full panel of roughly 83,000, 20% have a hit.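 Interpretation: 100, growth as untreated; towards 0, rising growth inhibition; 0, no net growth; 0 to -100, cell death. Compounds scoring below 10 were considered active.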 A number with no mark means an inactive call. Calls of active or inactive are those of the source.
How the values were obtained:
Assay in all cases: NCI-60 one-dose screen, 48 h (100 = growth as untreated, 0 = no growth, -100 = all killed)
Conditions in all cases: 10 µM unless noted
HCT-15 colon = tested on: HCT-15 colon
HT29 colon = tested on: HT29 colon
SNB-75 CNS = tested on: SNB-75 CNS
SNB-19 CNS = tested on: SNB-19 CNS
U251 CNS = tested on: U251 CNS
PC-3 prostate = tested on: PC-3 prostate
UACC-62 melanoma = tested on: UACC-62 melanoma
LOX IMVI melanoma = tested on: LOX IMVI melanoma
SK-MEL-28 melanoma = tested on: SK-MEL-28 melanoma
SK-MEL-2 melanoma = tested on: SK-MEL-2 melanoma
SN12C renal = tested on: SN12C renal
UO-31 renal = tested on: UO-31 renal
TK-10 renal = tested on: TK-10 renal
ACHN renal = tested on: ACHN renal
CCRF-CEM leukemia = tested on: CCRF-CEM leukemia
MOLT-4 leukemia = tested on: MOLT-4 leukemia
EKVX NSCLC = tested on: EKVX NSCLC
A498 renal = tested on: A498 renal
CAKI-1 renal = tested on: CAKI-1 renal

Row | Structure (SMILES) | growth (HCT-15 colon) | growth (HT29 colon) | growth (SNB-75 CNS) [%] | growth (SNB-19 CNS) [%] | growth (U251 CNS) | growth (PC-3 prostate) [%] | growth (UACC-62 melanoma) | growth (LOX IMVI melanoma) | growth (SK-MEL-28 melanoma) | growth (SK-MEL-2 melanoma) | growth (SN12C renal) [%] | growth (UO-31 renal) | growth (TK-10 renal) | growth (ACHN renal) [%] | growth (CCRF-CEM leukemia) | growth (MOLT-4 leukemia) | growth (EKVX NSCLC) [%] | growth (A498 renal) | growth (CAKI-1 renal)
1 | O=C(O)c1ccc(N=CC(=O)c2ccc(-c3ccccc3)cc2)cc1 | 113% | 103% | 109 | 101 | 98.5% | 86.2 | 93.5% | 101% | 101% | 108% | 95.8 | 93.5% | 96.8% | 96.2 | -57.9% (active) | 99.9% | – | – | –
2 | CCCCCCN(CCCCCC)C(=N)c1ccnc2ccccc12 | 65.9% | 8.96% (active) | 57.6 | 84.1 | 63.9% | 58.3 | 81.3% | 30% | 88.4% | – | 71.9 | 36.5% | 73.4% | 53.2 | -4.39% (active) | 48.8% | 84.5 | 37.2% | –
3 | Cc1cc(N2CCN(c3ccnc4cc(Cl)ccc34)CC2)nc(NC2CCCCC2)n1 | 3.54% (active) | 6.72% (active) | 58.2 | 56.6 | 30.7% | 22.2 | -48.7% (active) | – | 23.9% | 33.1% | – | 6.25% (active) | 48.8% | 40.6 | 1.71% (active) | -14.9% (active) | – | -2.63% (active) | 37.7%
4 | O=C(CN1CCCCC1)Nc1ccc2oc(=O)ccc2c1 | 104% | 104% | 95.6 | 98.4 | 102% | 86.8 | 97.7% | 96.6% | 121% | 96.8% | – | 79.1% | 108% | – | 86% | 83.1% | 101 | 106% | –
5 | CC(=O)c1cc2c(N)c(C(=O)Nc3cccc4ccccc34)sc2nc1C | 33.8% | 5.75% (active) | 19.8 | 21.7 | 15.3% | 17.5 | 23.5% | 41.1% | 67.2% | 36.5% | 40.9 | 42.9% | 56.2% | 47.6 | 6.95% (active) | 24% | – | 13.6% | –
6 | O=C1/C(=C(/c2ccccc2)N2CCOCC2)Cc2ccccc21 | -25.9% (active) | 8.82% (active) | 50.3 | 78.1 | 9.15% (active) | 12.2 | 48.6% | -58.3% (active) | -28.9% (active) | 90.4% | – | -47.8% (active) | -16.7% (active) | – | 22.6% | 22.7% | 38 | 51.4% | -43.5% (active)
7 | COc1ccc(/C=C\c2cc(OC)c(OC)c(OC)c2)cc1OCC(=O)Nc1ccc2nc(C)sc2c1 | 28.3% | 29.2% | 26.9 | 57.4 | 38.3% | 23.4 | 11.9% | 49.6% | – | -1.27% (active) | 51.8 | 5.67% (active) | 1.02% (active) | 47.1 | 15.5% | 22.7% | 66.8 | 80.1% | 23%
8 | COc1ccc(C2Nc3c(c(C(C)(C)C)nn3-c3ccccc3)C(=O)CS2)cc1 (stereo unspecified) | 97.7% | 86.7% | 89.2 | 98.8 | 102% | 79.5 | 80% | 94.5% | 113% | 98.8% | 99.8 | 72% | 100% | 99.9 | 83.9% | 75.7% | – | 113% | 81.9%
9 | COc1ccc(CN2c3ccccc3Sc3ccccc32)cc1O | 33.1% | 8.73% (active) | 26.6 | 33 | 18.5% | 26.1 | – | 43.1% | – | 8.98% (active) | – | 24.4% | 58.3% | 41.7 | 8.29% (active) | 18.4% | 36.7 | 76.4% | 36.2%
